Compound activity from PubChem.
Compounds with a hit are over-represented: about 8.7% of the library has one in this group of screens.
PostGolgi yeast = phenotypic screen on post-Golgi transport, primary screen; 98,000 compounds, 0.9% hits; inhibition, % at 10 µM; post-Golgi transport phenotypic cell assay; AID 739, 2007;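 further: yeast cells grown in 1536-well plates; yeast grown about 18 h at 30C before absorbance read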
Cav32 inh = Cav3.2 calcium influx blockers – cell-based, Fluo-4 calcium fluorescence, FDSS, MLSMR library, primary screen; B-score at 10 µM; AID 449739, 2010; 100,000 compounds, 4% hits; Voltage-dependent T-type calcium channel subunit alpha-1H (Homo sapiens), O95180; Cav3.2-expressing cells; active compounds read low;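 active means single-dose well whose peak fluorescence ratio is a statistical outlier from its plate by either plate-standardised score or position-corrected B-score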
PostGolgi ctrl = growth inhibition of yeast control strain, primary screen, counter-screen for post-Golgi transport modulator project; efflux-deficient yeast background strain, growth absorbance A615, 16 h; inhibition, % at 10 µM; 98,000 compounds, 5% hits
Smad3 inh = Smad3/FoxH1 peptide binding inhibitors, primary screen, biochemical, TR-FRET; Mothers against decapentaplegic homolog 3 (Homo sapiens), P84022; TR-FRET Smad3/Dy647-FoxH1 peptide binding, europium anti-His; inhibition, % at 25 µM; 88,000 compounds, 0.29% hits; AID 630, 2007;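 active means compounds that reduce the energy-transfer binding signal between the protein and its labelled peptide by more than half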
TNAP act mid DEA = human TNAP enzyme activators, primary screen, biochemical, luminescent, intermediate phosphate acceptor level; activation factor at 20 µM; purified TNAP, CDP-star luminescence, 100 mM DEA, 30 min; active compounds read high; scale: 0 levamisole-inhibited, 1 vehicle-only enzyme; Alkaline phosphatase, tissue-nonspecific isozyme (Homo sapiens), P05186; 64,000 tested, under 10 active; AID 813, 2007;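 active means activation factor of at least 2 at 20 µM, relative to controls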
Target sequence (P05186 whole entry, looked up): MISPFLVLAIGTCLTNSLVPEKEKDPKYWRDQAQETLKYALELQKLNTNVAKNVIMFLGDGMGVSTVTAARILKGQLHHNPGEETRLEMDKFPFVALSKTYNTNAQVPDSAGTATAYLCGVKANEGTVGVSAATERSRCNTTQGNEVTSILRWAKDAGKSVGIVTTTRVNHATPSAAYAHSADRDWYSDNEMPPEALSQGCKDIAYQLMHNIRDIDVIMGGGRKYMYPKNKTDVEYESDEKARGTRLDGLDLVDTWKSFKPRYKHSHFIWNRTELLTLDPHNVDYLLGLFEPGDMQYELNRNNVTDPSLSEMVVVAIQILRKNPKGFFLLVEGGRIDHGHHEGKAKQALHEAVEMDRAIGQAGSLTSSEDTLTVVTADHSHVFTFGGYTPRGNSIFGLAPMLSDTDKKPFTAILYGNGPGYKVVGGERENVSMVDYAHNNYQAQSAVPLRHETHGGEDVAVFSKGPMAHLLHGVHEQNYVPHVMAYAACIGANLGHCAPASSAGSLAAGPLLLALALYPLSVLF
DAT uptake mod = changed hDAT dopamine uptake under cocaine IC80, either direction, primary screen, cocaine antagonist project, cell-based, LLC-PK1 hDAT, [14C]-dopamine uptake, MLSMR | Sodium-dependent dopamine transporter (Homo sapiens), Q01959 | LLC-PK1 hDAT cells, [14C]-dopamine uptake with cocaine IC80; actives deviate in either direction | B-score at 10 µM | 110,000 compounds, 1.3% hits | AID 449768, 2010;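 active means Z score or B-score, a plate-position-corrected score, falls beyond the plate's 99.7% confidence bounds, in either direction; inactive means both scores lie inside the 99.7% bounds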
Large screens that a line does not name were inactive; [ ] = another dose, or the depositor's remark. Unless noted, no stated cut-off is given here; in the data, active means inhibition above about 30%; inactive means the rest.

COc1ccc(CCNC(=O)C2CC(c3cccc([N+](=O)[O-])c3)=NO2)cc1 (configuration not stated)	none (no result: Smad3 inh, TNAP act mid DEA)
Cc1nc(NCCO)c(C#N)c2c1COC(C)(C)C2	none (no result: Smad3 inh)
O=C(CN(Cc1ccco1)C(=O)c1cccc(Cl)c1)Nc1c(Cl)cc(Cl)cc1Cl	Cav32 inh -4.5 (no result: Smad3 inh, TNAP act mid DEA)
Cc1cc(N2CCCC2=O)cc(C)c1S(=O)(=O)NCCOc1ccc(C(C)(C)C)cc1	DAT uptake mod -2.8 (no result: PostGolgi yeast, PostGolgi ctrl, TNAP act mid DEA)
CCC(C)NC(=O)c1cn(-c2cccc(C)n2)cn1 (configuration not stated)	none (no result: Smad3 inh, TNAP act mid DEA)
Cc1cc2nc(SCCN3CCCC3)[nH]c2cc1C	DAT uptake mod -7.8
O=C(Nc1cccc(S(=O)(=O)N2CCOCC2)c1)c1cc2c(s1)CCC2	none (no result: TNAP act mid DEA)
COc1ccc(C(C(=O)NC2CCCC2)N(Cc2ccccc2)C(=O)CNC(=O)c2ccco2)cc1 (configuration not stated)	none (no result: TNAP act mid DEA)
CC(C)CNC(=O)C(=O)NNC(=O)C1CCCCC1	none (no result: Smad3 inh, TNAP act mid DEA)
O=C(NC1CCN(C(=O)N2CCOCC2)CC1)c1ccccc1	PostGolgi ctrl 34
COc1ccc(C2C3=C(CC(C)(C)CC3=O)Nc3cc4c(cc32)OCO4)cc1 (configuration not stated)	DAT uptake mod 2.5 (no result: TNAP act mid DEA)
Cc1ccc(COn2c(-c3ccc(Cl)cc3Cl)nc3ncccc32)cc1	Cav32 inh -5.4, PostGolgi ctrl 64 (no result: TNAP act mid DEA)
Cc1cccc(COCC(Cc2ccccc2)N2CCN(C(=O)c3cc(Cl)cc(Cl)c3)CCC2=O)c1 (configuration not stated)	Cav32 inh -3.4 (no result: PostGolgi yeast, PostGolgi ctrl, Smad3 inh, TNAP act mid DEA)
COc1cc2[nH]c3c(c2cc1OC)CCN1CCCC[C@@H]31	none (no result: PostGolgi yeast, PostGolgi ctrl, Smad3 inh, TNAP act mid DEA)
O=C(C[N+]1(c2ccccc2)CCOCC1)c1ccccc1	none (no result: PostGolgi yeast, Cav32 inh, PostGolgi ctrl, TNAP act mid DEA, DAT uptake mod)
Cc1ccccc1NS(=O)(=O)c1cccc(-c2nnc(-c3ccccc3)o2)c1	none
CCCn1c(CN2CCCCC2C)nc2c1c(=O)n(C)c(=O)n2C (configuration not stated)	PostGolgi ctrl 37
Cc1cc(C)c(S(=O)(=O)Nc2ccc3c4c(cccc24)CC3)c(C)c1	PostGolgi ctrl 61 (no result: Smad3 inh, TNAP act mid DEA)
COc1ccc(Cc2nc(C(=O)Nc3ccc(F)cc3)cs2)cc1	none (no result: TNAP act mid DEA)
Cc1cc2ccccc2c(=O)n1CC(=O)NCC(=O)N1CCCC(C)C1 (configuration not stated)	none (no result: TNAP act mid DEA)
COC(=O)c1[nH]c2cccc(Cl)c2c1NC(=O)CN1CCCCC1C (configuration not stated)	none
N#Cc1nc(Cc2cccc3ccccc23)oc1NCc1ccc(F)cc1	PostGolgi ctrl 31
CCOC(=O)c1c2c(n(C)c1C)C(=O)C(=O)c1ccc(Br)cc1-2	Smad3 inh 68[fluorescence artefact?] (no result: PostGolgi yeast, PostGolgi ctrl, TNAP act mid DEA)
CC1=CC(C)(C)Nc2ccc(OC(=O)CN3C(=O)c4cccc5cccc(c45)C3=O)cc21	PostGolgi yeast 32.9 (no result: Cav32 inh, Smad3 inh, TNAP act mid DEA, DAT uptake mod)
O=C(Nc1nnc(-c2ccc3c(c2)CCCC3)o1)C1COc2ccccc2O1 (configuration not stated)	PostGolgi yeast 100, Cav32 inh -4.9, PostGolgi ctrl 72
CCc1ccccc1N1CSC2=C(C#N)C(c3ccccc3F)CC(=O)N2C1 (configuration not stated)	PostGolgi ctrl 34
O=C1NCCCC2c3cc(O)c4ccccc4c3OC12N1CCCCC1 (configuration not stated)	DAT uptake mod -3.4
COc1ccccc1Nc1nc(-c2sc(NC(=O)CC(C)C)nc2C)cs1	DAT uptake mod 2.73 (no result: Smad3 inh, TNAP act mid DEA)
O=C(c1ccc(C(=O)N2CCCc3ccccc32)s1)N1CCCc2ccccc21	PostGolgi yeast 105.4, Cav32 inh -7.82, PostGolgi ctrl 100.3 (no result: Smad3 inh, TNAP act mid DEA)
CCCCc1nc(NCCN2CCOCC2)c(C#N)c2c1COC(C)(C)C2	PostGolgi ctrl 102, DAT uptake mod 2.6
CCOC(=O)c1ccccc1NC(=O)c1cccc(F)c1	none (no result: TNAP act mid DEA)
CC(=O)N1c2ccccc2C(C)CC12CCCCC2 (configuration not stated)	none
COCCNC(=O)NC1(C(F)(F)F)Oc2ccc(Cl)cc2O1 (configuration not stated)	none
O=C(Nc1ccc(C(F)(F)F)cc1)C1CCCN1S(=O)(=O)c1cccc2cccnc12 (configuration not stated)	PostGolgi ctrl 30.1
CN(CC(=O)N1CCCCC1)S(=O)(=O)c1cccc2cccnc12	none
COc1ccc(C2Nc3ccccc3C(=O)N2Cc2ccco2)cc1COc1ccc(F)cc1 (configuration not stated)	Cav32 inh -7 (no result: PostGolgi yeast, PostGolgi ctrl, TNAP act mid DEA)
CCOC(=O)C1CCCN(C(=O)c2ccc3c(=O)n(CCOC)c(=S)[nH]c3c2)C1 (configuration not stated)	none (no result: PostGolgi yeast, PostGolgi ctrl)
CC(C)CCN=Cc1c(O)n(-c2ccccc2)c(=O)c2ccccc12	PostGolgi ctrl 39 (no result: TNAP act mid DEA)
CCOC(=O)CNC(=O)CSc1ncnc2c1cnn2-c1ccc(OC)cc1	none
Cc1ccc(OCC(=O)NCc2ccccn2)cc1	none
CN1CC=C2C(C#N)=C(N)C(C#N)(C#N)[C@H](c3cccc(Cl)c3)C2C1 (some centres not stated)	none
Cc1ccc(S(=O)(=O)N2CCCC(NC(=O)N3CCN(c4ccccc4)CC3)C2)cc1 (configuration not stated)	Cav32 inh -4.4
COc1ccc(OC)c(NC(=O)Cc2coc3ccc4ccccc4c23)c1	PostGolgi ctrl 35 (no result: TNAP act mid DEA)
COc1ccccc1NC(=O)C(C)NS(=O)(=O)c1ccccc1 (configuration not stated)	none
O=C(c1ccc2c(c1)OCO2)N1CCN=C1SCc1ccccc1	Cav32 inh -5.37
CCCOc1ccc2ccccc2c1/C=N/n1c(C)nnc1-n1nc(C)cc1C	Cav32 inh -3.3
O=C(/C=C/c1ccccc1)NCCSCc1ccccc1Cl	Cav32 inh -5.7 (no result: Smad3 inh, TNAP act mid DEA)
COc1ccc(-n2c(SCC(=O)NC3CCCCC3)nc3ccsc3c2=O)cc1	none (no result: TNAP act mid DEA)
CCOC(=O)c1oc2nc3c(cc2c1N)COC(C)(C)C3	none (no result: DAT uptake mod)
COc1cccc(OCc2nnc(SCC(=O)NCc3ccco3)n2C)c1	none (no result: TNAP act mid DEA)
CCn1c(COc2ccc(Cl)cc2)nnc1SCc1ccc(C#N)cc1	PostGolgi ctrl 33.9
CCC(C)(C)C1CCc2c(sc(NC(=O)c3ccoc3C)c2C(N)=O)C1 (configuration not stated)	none (no result: TNAP act mid DEA)
CCOc1ccccc1OCCOc1ccccc1OC(C)C	Cav32 inh -5.4 (no result: TNAP act mid DEA)
CCOC(=O)CNC(=O)c1sc(NC(=O)c2cccc(F)c2)nc1C	PostGolgi ctrl 35 (no result: Smad3 inh, TNAP act mid DEA)
Cn1c(/N=C/c2cccs2)nc2ccccc21	Cav32 inh 3 (no result: Smad3 inh)
FC(F)(F)c1cnc(Sc2nc3nccc(-c4ccc(Cl)cc4)n3n2)c(Cl)c1	PostGolgi ctrl 39 (no result: Cav32 inh, Smad3 inh, TNAP act mid DEA, DAT uptake mod)
